Molecules are shown by their SMILES. Screen size: about 330,000 compounds; about 2,800 (0.85%) were called active.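 The calls were made as follows: active = mean inhibition across replicates of 60% or more, whatever share of single replicates reaches that level; inconclusive = some that reach 60%, reason not given; inactive = mean inhibition across replicates below 60%.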 Only a selection was taken, and actives are over-represented in it overall.

The nature of this assay: inhibitors of MITF-dependent TRPM1 promoter reporter, primary screen, cell-based, SK-MEL-5, single point, luciferase (AID 488899). Conditions: SK-MEL-5 TRPM1 promoter luciferase, 24 h; at 12.5 µM; active compounds read high.
The inhibition is the relative decrease from the control value, in per cent. As to `COc1ccccc1N1CCN(S(=O)(=O)c2ccc(Cl)cc2)CC1`, the inhibition was 8.65% (inactive).
The value for `O=[N+]([O-])c1ccccc1/C=C/CN1CCCC(CO)C1` (stereo unspecified) was 3.33% (inactive).
Take `O=C(O)CN1c2cccc3cccc(c23)S1(=O)=O`: the inhibition was 13.3% (inactive).
The value for `COCCSc1nnc(NC(=O)CCS(=O)(=O)Cc2ccccc2)s1` was -6.5% (inactive); that for `COc1ccc2c(c1OC)C(=O)OC2Nc1nc(-c2ccccc2)cs1` (stereo unspecified) was 68.6% (active).
To `CCOc1ccc(N/C=C/C(=O)c2ccccc2)cc1` belongs 8.94% (inactive); to `COc1ccc(CNC(=O)CN2C(=O)c3ccccc3S2(=O)=O)cc1`, 13.6% (inactive).
To `CCCCCn1c(=O)c(C(=O)OCC)c(Cl)c2ccccc21` belongs 6.88% (inactive); to `Cc1ccc(NC(=O)c2cccc(S(=O)(=O)N3CCCc4ccccc43)c2)nc1`, 23.9% (inactive); to `Cc1ccc(SCC(=O)NC(=O)NCc2ccco2)c(C)c1`, 9.21% (inactive).
Turning to `O=C(Nc1ccc(-c2csc(Nc3cccc(C(F)(F)F)c3)n2)cc1)c1cccc(C(F)(F)F)c1`, the inhibition is -14.9% (inactive).
To `O=C(O)c1ccc(Cn2cnc3c(=S)nc[nH]c32)cc1` belongs -0.814% (inactive).
The value for `CC(=O)N(CC(O)CO)c1c(I)c(C(=O)NCC(O)CO)c(I)c(C(=O)NCC(O)CO)c1I` (stereo unspecified) was -3.11% (inactive); that for `CC(=O)c1ccc(S(=O)(=O)N2CCN(c3nc4c(C)c(C)ccc4cc3C#N)CC2)cc1` was 3.2% (inactive).
To `COc1ccc(C(=O)Nc2ccnn2C2CCN(Cc3ccncc3)CC2)cc1` belongs -5.32% (inactive); to `CN(C)CCNC(=O)c1ccc(Cl)c2cc3ccccc3nc12`, 74.8% (active); to `CCc1ccc2nc(N(CCCN(C)C)C(=O)c3ccc4c(c3)OCCO4)sc2c1`, -67.8% (inactive).
For the compound `Nc1nonc1-n1nnc(C(=O)N/N=C/c2cc(Br)ccc2O)c1CSC1=NCCS1`, the inhibition was 17.4% (inactive).
The value for `CNC[C@H](CC1CCCCC1)NC[C@H](NCCC1CCCC1)[C@H](C)O` was 78.2% (active).
The value for `COc1ccc2sc(N(CCCN(C)C)C(=O)c3ccc(S(=O)(=O)N(C)C4CCCCC4)cc3)nc2c1` was 55.2% (inactive); that for `O=S(=O)(NCc1ccccc1Cl)c1cnc[nH]1` was 9.3% (inactive); that for `CCCc1ccc(OCc2ccc(C(=O)N/N=C/c3cccc([N+](=O)[O-])c3)o2)c(OC)c1` was 69.2% (active).
The value for `CCOc1ccc(NC(=S)N2CCC(N(C)CC3CCCO3)CC2)cc1` (stereo unspecified) was -2.52% (inactive); that for `CCCC(O)(c1ccccc1)C(c1ccccc1)c1ccccn1` (stereo unspecified) was 4.1% (inactive); that for `C=CC1=C(C(=O)O)N2C(=O)[C@@H](NC(=O)/C(=N\OCC(=O)O)c3csc(N)n3)[C@H]2SC1` was -2.96% (inactive).
Take `Cc1ccc(-c2csc(NC3OC(=O)c4ccccc43)n2)cc1` (stereo unspecified): the inhibition is 31.3% (inactive).
To `C=CCOc1ccc(/C=C2\SC(=S)N(CCC(=O)O)C2=O)cc1` belongs 78.2% (active); to `CCN(C(=O)COC(=O)Cc1c(F)cccc1Cl)c1c(N)n(Cc2ccccc2)c(=O)[nH]c1=O`, -2.14% (inactive).
The value for `COc1ccc2ccccc2c1/C=N/NC(=O)c1cc(C)[nH]n1` was -14.1% (inactive); that for `c1ccc(-c2ccc(OCCN3CCOCC3)cc2)cc1` was -61.1% (inactive); that for `CC1CC(C)CN(CC(=O)N2c3ccccc3CCc3ccccc32)C1` (stereo unspecified) was -0.982% (inactive).
The value for `N=C1C(c2nc3ccccc3s2)=C(O)CN1NC(=O)c1ccc([N+](=O)[O-])cc1` was 14.1% (inactive); that for `Cc1ccc(-n2c(O)c(C=Nc3ccc(S(=O)(=O)Nc4ncccn4)cc3)c3ccccc3c2=O)cc1C` was 7.63% (inactive).
Turning to `C#CCOCCOCCOCCNc1nc(N2CCN(C(=O)CCCCCCCCCCNC(=O)Cn3cc(CCCCCN)nn3)CC2)nc(N2CCN(C(=O)CCCCCCCCCCNC(=O)[C@H](CO)n3cc(CCCSC)nn3)CC2)n1`, the inhibition is 23.1% (inactive).
To `O=C(/C=C/Sc1ncn[nH]1)c1ccc(Cl)cc1` belongs 90.5% (active); to `O=C1NCC(c2ccccc2)(c2ccccc2)C(=O)N1`, -7.87% (inactive).
The value for `CC1=Nn2c(nnc2-c2ccccc2)SC1` was -0.377% (inactive); that for `COC(=O)COc1ccc2c(=O)c(Oc3ccccc3Br)coc2c1` was -0.261% (inactive).
The value for `O=C(NC(Nc1nc2ccc([N+](=O)[O-])cc2s1)(C(F)(F)F)C(F)(F)F)c1ccccc1` was 70.9% (active).
Turning to `CCOC(=O)c1c(C)[nH]c(C(=O)NCCN2CCOCC2)c1C`, the inhibition was 8.7% (inactive).
The value for `Nc1ncnc2c1cnn2C1CC(O)C(CO)O1` (stereo unspecified) was -4.63% (inactive); that for `CCCCN1CC(CO)Oc2cccc(F)c2S1(=O)=O` (stereo unspecified) was 0.622% (inactive).
With `CC(=O)c1ccc(S(=O)(=O)N2CCC3(CC2)OCCO3)cc1`, the inhibition was 8.67% (inactive).
Consider `COc1cc2c(cc1OC)C(C)N(S(=O)(=O)c1cnc(Cl)c(Cl)c1)CC2` (stereo unspecified), for which the inhibition was 76% (active).
The value for `CSc1ncc(Sc2ccccc2)c(C(=O)O)n1` was 5.79% (inactive); that for `CCCCOc1ccc(C(=O)N/C(=C/C=C/c2ccccc2)C(=O)N2CCOCC2)cc1` was 0.224% (inactive).
To `CC1=C(C(=O)OCc2ccccc2)C(c2ccc(C(F)(F)F)cc2)NC(=O)N1CCCCCC(=O)O` (stereo unspecified) belongs -6.33% (inactive); to `NN=C(NN=Cc1ccccc1)c1ccccc1`, -40.6% (inactive); to `COc1ccc(C(=O)CCC(=O)Nc2ccc(Cl)cc2)cc1`, -4.44% (inactive).
As for `O=C(NNC(=O)c1ccc2ccccc2c1)c1ccc(Cl)cc1`, the inhibition was 10.1% (inactive).
The value for `Clc1ccc2nc(-c3ccccc3)nc(C(Cl)Cl)c2c1` was 90.9% (active); that for `C[C@H]1CN([C@@H](C)CO)C(=O)Cc2cc(NC(=O)Cc3ccccc3)ccc2O[C@H]1CN(C)S(=O)(=O)c1cccs1` was 14.1% (inactive); that for `CCOC(=O)CN/C=C(\C#N)c1ccc(F)cc1` was 19.8% (inactive).
With `CC(=O)NC(CC(=O)Nc1nccs1)c1ccccc1` (stereo unspecified), the inhibition is -5.93% (inactive).
To `Cc1ccc(-n2nc(N)c3c(=O)oc(N(C)C)nc32)cc1` belongs -8.9% (inactive); to `COc1cc2c(cc1OC)C(Nc1ccc(S(N)(=O)=O)cc1)=NC(C)(C)C2`, 12.1% (inactive).
